An excerpt weighted towards active compounds, which were near 10% of everything screened.
MCF10A rerep: A quantitative high throughput screen for small molecules that induce DNA re-replication in MCF 10a normal breast cells. 350,000 tested, 2.9% active. Potency, µM (top dose mostly 46.1 µM), for the others: at the highest dose activity, positive = re-replication, hits mostly activators. MCF 10A DNA re-replication, Hoechst nuclear intensity, 48 h. AID 624296, 2012; further: % of control where 0% means no effect; nearly all actives have a fitted effect of over 50% in size
RORg inh: qHTS for inhibitors of ROR gamma transcriptional activity. Nuclear receptor ROR-gamma (Mus musculus), P51450. Drosophila S2 Gal4-RORgamma UAS-luciferase reporter, 20 h. Potency, µM (top dose mostly 53.6 µM), without a hit: top-dose activity change, negative = inhibition, most hits filed as inhibitors. 310,000 tested, 5.4% active. AID 2551, 2010; further: on the % scale 0 is the no-effect control and ±100 the full control effect; nearly all actives have a fitted effect of over 60% in size
Target sequence (P51450 whole entry, looked up, the tested form may be a part): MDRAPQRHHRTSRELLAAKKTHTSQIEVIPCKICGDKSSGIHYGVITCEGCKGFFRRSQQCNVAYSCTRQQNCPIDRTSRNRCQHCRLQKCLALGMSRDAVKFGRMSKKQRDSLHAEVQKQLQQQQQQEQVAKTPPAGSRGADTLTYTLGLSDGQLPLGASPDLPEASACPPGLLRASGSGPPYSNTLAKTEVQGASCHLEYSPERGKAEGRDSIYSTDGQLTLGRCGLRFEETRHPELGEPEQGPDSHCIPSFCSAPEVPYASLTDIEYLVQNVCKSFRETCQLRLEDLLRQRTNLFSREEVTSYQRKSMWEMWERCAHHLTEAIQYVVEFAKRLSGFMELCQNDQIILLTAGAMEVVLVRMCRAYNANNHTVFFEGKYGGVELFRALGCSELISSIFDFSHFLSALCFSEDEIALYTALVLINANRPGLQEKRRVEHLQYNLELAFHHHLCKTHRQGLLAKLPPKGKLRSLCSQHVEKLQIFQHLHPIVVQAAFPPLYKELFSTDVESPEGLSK
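ROR gamma transcriptional activity was tracked as Gal4-UAS luciferase output in stably transfected Drosophila Schneider cells, with compound added 1 hr before 700 uM copper sulfate induction and a 20 hr ambient-temperature incubation.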
SW480 rereplic: A quantitative high throughput screen for small molecules that induce DNA re-replication in SW480 colon adenocarcinoma cells; Potency, µM (doses to about 46.1 µM), for the others: at the highest dose re-replication activation, hits mostly activators; SW480 DNA re-replication, Hoechst DNA content imaging, 48 h; 340,000 tested, 1.8% active; AID 624297, 2012; further: % of control where 0% means no effect; nearly all actives have a fitted effect of over 55% in size
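Hoechst fluorescence of nuclei (405 nm excitation, 500-530 nm emission) measured by plate-scanning imager after 48 hr compound exposure at 37 C; re-replication scored as increased number of nuclei with elevated intensity.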
KB-3-1 tox: qHTS assay for MDR1-selective chemotherapeutics: Primary screen using the parental adenocarcinoma cell KB-3-1. Potency, µM (top dose mostly 46.1 µM), usual class: cytotoxic. KB-3-1 viability, CellTiter-Glo ATP luminescence, 72 h. 400,000 tested, 1.4% active; further: on the % scale 0 is the no-effect control and ±100 the full control effect; nearly all actives have a fitted effect of over 60% in size
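KB-3-1 parental drug-naive adenocarcinoma cells in DMEM/10% FBS, incubated 72 h at 37 C with pin-transferred compounds across a concentration series. Viability by CellTiter-Glo luminescence; concentration-response curves fitted after normalization.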
KB-V1 cytotox: qHTS assay for MDR1-selective chemotherapeutics: Primary screen using the drug-selected MDR subline cells KB-V1 | AID 1347076, 2019 | KB-V1 MDR cells viability, CellTiter-Glo, 72 h | Potency, µM (titrated, usually from 46.1 µM), hits mostly cytotoxic | 400,000 tested, 3.4% active; further: on the % scale 0 is the no-effect control and ±100 the full control effect; nearly all actives have a fitted effect of over 60% in size
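Readout: CellTiter-Glo luminescence, 10 min after addition. Cells: KB-V1 MDR subline, 72 h at 37 degrees C with compound. Analysis: corrected, normalized data fitted to concentration-effect curves.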
Gal4-VP16 FLuc: VP16 counterscreen qHTS for inhibitors of ROR gamma transcriptional activity | Drosophila S2 Gal4-VP16 UAS-luciferase, luminescence, 20 h | Potency, µM (doses to about 53.6 µM), without a hit: at the highest dose activity, negative = inhibition, hits mostly inhibitors | 310,000 tested, 3.5% active | AID 2546, 2010;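 further: Gal4-VP16 expression switched on by copper sulfate through the metallothionein promoter; on the % scale 0 is the no-effect control and ±100 the full control effect; nearly all actives have a fitted effect of over 50% in size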
* marks the source's active call; other numbers are inactive results; [ ] = dose if it differs, or a comment. The call rests on the fitted dose curve; in most records, active means well fitted curve in the direction sought with a large enough effect; inconclusive means small, poorly fitted or top-dose-only effect, or another doubt; inactive means no such curve, though single readings can be large; an effect the other way counts as inactive or inconclusive. Potency means the concentration at half of the fitted maximal effect.

What do the screens show for `Cc1ccc2nc(CCCc3nc4ccc(C)cc4[nH]3)[nH]c2c1`?
MCF10A rerep: -1%; RORg inh: -18%; SW480 rereplic: 1%; KB-3-1 tox: inactive; KB-V1 cytotox: inactive; Gal4-VP16 FLuc: 0%

Results for Cc1ccc(C)c(N2CCN(C(=S)Nc3ccc4nc(N5CCOCC5)cc(C)c4c3)CC2)c1 ?
MCF10A rerep: 16µM*; RORg inh: 5.6µM*; SW480 rereplic: inconclusive; KB-3-1 tox: inactive; KB-V1 cytotox: inconclusive; Gal4-VP16 FLuc: inconclusive

What do the screens show for `COc1cc(/C=N\NC(=O)CC#N)ccc1OC/C=C/c1ccccc1`?
MCF10A rerep: 6%; RORg inh: -128%; SW480 rereplic: inconclusive; KB-3-1 tox: inactive; KB-V1 cytotox: inactive; Gal4-VP16 FLuc: inconclusive

Results for COc1cccc(C(c2c(NC(=O)c3ccco3)sc(C)c2C)N2CCOCC2)c1 (centres undefined) ?
MCF10A rerep: 21µM*; SW480 rereplic: 9%; KB-3-1 tox: 23µM*; KB-V1 cytotox: inconclusive

How did Cc1ccc(S(=O)(=O)Oc2ccc(C)cc2/C=N/N=C2\NC(=O)C(C)S2)cc1 (centres undefined) do in these assays?
MCF10A rerep: inconclusive; RORg inh: 13µM*; SW480 rereplic: 2%; KB-3-1 tox: inactive; KB-V1 cytotox: inactive; Gal4-VP16 FLuc: 10µM*

How did O=C(Nc1nc2c(Br)cc(Br)cc2c(=O)s1)C1CCC1 do in these assays?
MCF10A rerep: 5.2µM*; RORg inh: -10%; SW480 rereplic: -4%; KB-3-1 tox: inactive; KB-V1 cytotox: inactive; Gal4-VP16 FLuc: -1%

What do the screens show for `O=C(NC(=S)Nc1nc2c(s1)CCCC2)c1ccccc1`?
MCF10A rerep: 3%; RORg inh: 0.56µM*; SW480 rereplic: -80%; KB-3-1 tox: inactive; KB-V1 cytotox: inconclusive; Gal4-VP16 FLuc: 0.63µM*

What do the screens show for `CC1(C)S/C(=N/N=C/c2ccco2)NC1=O`?
MCF10A rerep: 1%; RORg inh: 13µM*; SW480 rereplic: 4%; KB-3-1 tox: inactive; KB-V1 cytotox: inconclusive; Gal4-VP16 FLuc: 7.9µM*

What do the screens show for `S=C1NCN(C2CCCCC2)CN1Cc1ccccc1`?
MCF10A rerep: -5%; RORg inh: 1.8µM*; SW480 rereplic: 4%; KB-3-1 tox: inactive; KB-V1 cytotox: inconclusive; Gal4-VP16 FLuc: 3.5µM*

How did Cc1cccc(N2CCN(C(=O)c3ccc4nc(-c5ccco5)c(-c5ccco5)nc4c3)CC2C)c1 (centres undefined) do in these assays?
MCF10A rerep: 12µM*; RORg inh: inconclusive; SW480 rereplic: inconclusive; KB-3-1 tox: inconclusive; KB-V1 cytotox: inactive; Gal4-VP16 FLuc: -4%

How did C[C@@H]1[C@H](c2ccccc2)Oc2ccc(Cl)cc2S(=O)(=O)N1CC1CCCN1C(=O)OC(C)(C)C (some centres undefined) do in these assays?
MCF10A rerep: 10%; SW480 rereplic: -3%; KB-3-1 tox: inconclusive; KB-V1 cytotox: inactive

Results for O=S(=O)(O)c1ccc2c(c1)-c1nc-2nc2[nH]c(nc3nc(nc4[nH]c(n1)c1ccc(S(=O)(=O)O)cc41)-c1ccc(S(=O)(=O)O)cc1-3)c1ccc(S(=O)(=O)O)cc21 ?
RORg inh: -39%; Gal4-VP16 FLuc: -24%

Results for c1ccc(-c2nc3c(ccc4ccccc43)[nH]2)nc1 ?
MCF10A rerep: 15%; RORg inh: 0.35µM*; SW480 rereplic: 0%[9.22 µM]; KB-3-1 tox: inconclusive; KB-V1 cytotox: inactive; Gal4-VP16 FLuc: 1µM*

Results for CCOC(=O)c1sc(NC(=O)CSc2nnc(Cc3ccccc3)o2)c(C#N)c1C ?
MCF10A rerep: 9%; RORg inh: -44%; SW480 rereplic: -11%; KB-3-1 tox: inactive; KB-V1 cytotox: inconclusive; Gal4-VP16 FLuc: -16%

How did O=C1C(Nc2cccc(O)c2)=C(N2CCCCC2)C(=O)c2ccccc21 do in these assays?
MCF10A rerep: 3%; RORg inh: -37%; SW480 rereplic: 1%; KB-3-1 tox: inconclusive; KB-V1 cytotox: inactive; Gal4-VP16 FLuc: inconclusive

Compound activity: PubChem, National Center for Advancing Translational Sciences (NCATS)
